Data taken from ChEMBL document CHEMBL1961873, “Compounds: GSK PKIS; Assays: Nanosyn kinase panel” (2012).

Experiments:
[1] = molecular target: Tyrosine-protein kinase receptor UFO (Homo sapiens) (UniProt P30530); conditions: at 1 µM
[2] = molecular target: Tyrosine-protein kinase Blk (Homo sapiens) (UniProt P51451); conditions: at 0.1 µM
[3] = molecular target: Tyrosine-protein kinase Blk (Homo sapiens) (UniProt P51451); conditions: at 1 µM
[4] = molecular target: T1, Cytoplasmic tyrosine-protein kinase BMX (Homo sapiens) (UniProt P51813); conditions: at 0.1 µM
T1 sequence (whole entry): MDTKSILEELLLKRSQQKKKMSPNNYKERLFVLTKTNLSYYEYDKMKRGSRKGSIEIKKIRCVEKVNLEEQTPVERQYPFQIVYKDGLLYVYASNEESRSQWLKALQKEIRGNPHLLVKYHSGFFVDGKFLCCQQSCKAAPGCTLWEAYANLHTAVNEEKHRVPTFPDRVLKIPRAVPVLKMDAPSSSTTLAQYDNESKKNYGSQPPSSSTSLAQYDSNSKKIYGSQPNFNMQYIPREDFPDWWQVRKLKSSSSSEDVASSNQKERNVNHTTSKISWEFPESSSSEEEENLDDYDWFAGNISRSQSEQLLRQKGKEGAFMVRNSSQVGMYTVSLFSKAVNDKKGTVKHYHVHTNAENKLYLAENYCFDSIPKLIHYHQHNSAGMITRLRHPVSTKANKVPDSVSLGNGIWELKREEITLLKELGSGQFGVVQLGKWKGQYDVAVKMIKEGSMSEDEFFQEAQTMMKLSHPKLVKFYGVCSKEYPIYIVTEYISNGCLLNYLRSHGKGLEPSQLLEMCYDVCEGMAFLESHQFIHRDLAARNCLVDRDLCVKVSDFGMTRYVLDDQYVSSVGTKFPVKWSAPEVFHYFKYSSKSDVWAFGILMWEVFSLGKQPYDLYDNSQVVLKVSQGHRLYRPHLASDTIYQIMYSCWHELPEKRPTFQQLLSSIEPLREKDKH

[5] = molecular target: T1, Cytoplasmic tyrosine-protein kinase BMX (Homo sapiens); conditions: at 1 µM
[6] = molecular target: Protein-tyrosine kinase 6 (Homo sapiens) (UniProt Q13882); conditions: at 0.1 µM
[7] = molecular target: Protein-tyrosine kinase 6 (Homo sapiens) (UniProt Q13882); conditions: at 1 µM
[8] = molecular target: Tyrosine-protein kinase BTK (Homo sapiens) (UniProt Q06187); conditions: at 0.1 µM
[9] = molecular target: Tyrosine-protein kinase BTK (Homo sapiens) (UniProt Q06187); conditions: at 1 µM
[10] = molecular target: Tyrosine-protein kinase CSK (Homo sapiens) (UniProt P41240); conditions: at 0.1 µM
[11] = molecular target: Tyrosine-protein kinase CSK (Homo sapiens) (UniProt P41240); conditions: at 1 µM
[12] = molecular target: T2, Discoidin domain-containing receptor 2 (Homo sapiens) (UniProt Q16832); conditions: at 0.1 µM
T2 sequence (whole entry): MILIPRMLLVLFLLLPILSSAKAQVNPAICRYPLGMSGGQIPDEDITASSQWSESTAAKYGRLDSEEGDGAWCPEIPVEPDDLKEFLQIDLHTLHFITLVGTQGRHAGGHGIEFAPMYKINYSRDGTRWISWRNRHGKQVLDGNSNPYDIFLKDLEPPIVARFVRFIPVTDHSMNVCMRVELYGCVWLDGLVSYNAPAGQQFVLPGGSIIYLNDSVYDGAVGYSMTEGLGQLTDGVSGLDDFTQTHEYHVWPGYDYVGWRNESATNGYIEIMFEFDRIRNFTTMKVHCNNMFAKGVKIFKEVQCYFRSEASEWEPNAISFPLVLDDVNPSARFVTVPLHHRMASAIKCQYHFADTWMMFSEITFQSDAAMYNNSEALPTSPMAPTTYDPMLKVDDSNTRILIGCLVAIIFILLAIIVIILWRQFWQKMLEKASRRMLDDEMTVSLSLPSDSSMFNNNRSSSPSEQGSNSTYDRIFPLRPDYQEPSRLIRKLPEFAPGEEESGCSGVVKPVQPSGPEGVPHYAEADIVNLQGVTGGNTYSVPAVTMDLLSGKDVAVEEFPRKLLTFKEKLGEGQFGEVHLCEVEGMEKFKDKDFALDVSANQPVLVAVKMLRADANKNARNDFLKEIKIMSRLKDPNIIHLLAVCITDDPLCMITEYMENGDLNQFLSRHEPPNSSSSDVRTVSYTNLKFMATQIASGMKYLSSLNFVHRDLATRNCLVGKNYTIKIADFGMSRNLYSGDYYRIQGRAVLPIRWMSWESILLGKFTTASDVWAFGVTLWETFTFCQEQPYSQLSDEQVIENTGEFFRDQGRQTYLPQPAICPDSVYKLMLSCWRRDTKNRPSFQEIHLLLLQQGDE

[13] = molecular target: T2, Discoidin domain-containing receptor 2 (Homo sapiens); conditions: at 1 µM
[14] = molecular target: Epidermal growth factor receptor (Homo sapiens) (UniProt P00533); conditions: at 0.1 µM
[15] = molecular target: Epidermal growth factor receptor (Homo sapiens) (UniProt P00533); conditions: at 1 µM
[16] = tested on: Epidermal growth factor receptor (Homo sapiens), P00533 [L858R]; conditions: at 0.1 µM
[17] = tested on: Epidermal growth factor receptor (Homo sapiens), P00533 [L858R]; conditions: at 1 µM
[18] = tested on: Epidermal growth factor receptor (Homo sapiens), P00533 [L861Q]; conditions: at 0.1 µM
[19] = tested on: Epidermal growth factor receptor (Homo sapiens), P00533 [L861Q]; conditions: at 1 µM
[20] = tested on: Epidermal growth factor receptor (Homo sapiens), P00533 [T790M]; conditions: at 0.1 µM
Epidermal growth factor receptor (Homo sapiens), P00533 [T790M], sequence (P00533 whole entry T790M): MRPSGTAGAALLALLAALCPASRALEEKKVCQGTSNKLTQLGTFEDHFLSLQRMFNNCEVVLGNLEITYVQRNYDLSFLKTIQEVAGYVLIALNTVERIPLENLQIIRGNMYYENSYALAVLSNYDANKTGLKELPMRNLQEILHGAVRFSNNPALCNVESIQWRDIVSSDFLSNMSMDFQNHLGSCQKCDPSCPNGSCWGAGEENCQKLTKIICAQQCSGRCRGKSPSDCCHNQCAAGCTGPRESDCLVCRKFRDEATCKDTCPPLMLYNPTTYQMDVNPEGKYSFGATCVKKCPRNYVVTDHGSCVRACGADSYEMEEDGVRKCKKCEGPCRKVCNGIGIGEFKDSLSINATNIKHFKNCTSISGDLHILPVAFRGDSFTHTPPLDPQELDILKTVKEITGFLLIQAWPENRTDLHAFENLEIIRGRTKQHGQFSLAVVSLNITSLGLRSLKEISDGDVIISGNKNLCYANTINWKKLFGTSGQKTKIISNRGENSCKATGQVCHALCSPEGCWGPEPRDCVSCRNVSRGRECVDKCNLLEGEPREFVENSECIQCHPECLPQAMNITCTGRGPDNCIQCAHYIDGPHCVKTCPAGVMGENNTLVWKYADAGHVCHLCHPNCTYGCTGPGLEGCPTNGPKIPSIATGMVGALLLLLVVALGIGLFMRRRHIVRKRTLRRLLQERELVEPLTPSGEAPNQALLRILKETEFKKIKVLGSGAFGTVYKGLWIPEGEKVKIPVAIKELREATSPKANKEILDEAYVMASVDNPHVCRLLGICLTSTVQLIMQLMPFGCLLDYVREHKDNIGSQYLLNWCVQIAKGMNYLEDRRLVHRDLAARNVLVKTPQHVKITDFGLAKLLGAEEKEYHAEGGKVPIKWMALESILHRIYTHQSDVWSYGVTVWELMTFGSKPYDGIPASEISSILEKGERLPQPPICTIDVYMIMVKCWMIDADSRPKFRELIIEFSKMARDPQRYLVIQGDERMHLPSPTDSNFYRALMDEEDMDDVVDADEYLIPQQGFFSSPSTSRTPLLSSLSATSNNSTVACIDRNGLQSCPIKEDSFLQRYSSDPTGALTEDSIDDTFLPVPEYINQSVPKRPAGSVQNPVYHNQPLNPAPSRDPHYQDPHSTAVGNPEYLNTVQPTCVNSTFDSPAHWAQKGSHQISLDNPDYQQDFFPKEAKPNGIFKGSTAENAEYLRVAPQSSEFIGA

Tyrosine-protein kinase receptor UFO (Homo sapiens), sequence (P30530 whole entry): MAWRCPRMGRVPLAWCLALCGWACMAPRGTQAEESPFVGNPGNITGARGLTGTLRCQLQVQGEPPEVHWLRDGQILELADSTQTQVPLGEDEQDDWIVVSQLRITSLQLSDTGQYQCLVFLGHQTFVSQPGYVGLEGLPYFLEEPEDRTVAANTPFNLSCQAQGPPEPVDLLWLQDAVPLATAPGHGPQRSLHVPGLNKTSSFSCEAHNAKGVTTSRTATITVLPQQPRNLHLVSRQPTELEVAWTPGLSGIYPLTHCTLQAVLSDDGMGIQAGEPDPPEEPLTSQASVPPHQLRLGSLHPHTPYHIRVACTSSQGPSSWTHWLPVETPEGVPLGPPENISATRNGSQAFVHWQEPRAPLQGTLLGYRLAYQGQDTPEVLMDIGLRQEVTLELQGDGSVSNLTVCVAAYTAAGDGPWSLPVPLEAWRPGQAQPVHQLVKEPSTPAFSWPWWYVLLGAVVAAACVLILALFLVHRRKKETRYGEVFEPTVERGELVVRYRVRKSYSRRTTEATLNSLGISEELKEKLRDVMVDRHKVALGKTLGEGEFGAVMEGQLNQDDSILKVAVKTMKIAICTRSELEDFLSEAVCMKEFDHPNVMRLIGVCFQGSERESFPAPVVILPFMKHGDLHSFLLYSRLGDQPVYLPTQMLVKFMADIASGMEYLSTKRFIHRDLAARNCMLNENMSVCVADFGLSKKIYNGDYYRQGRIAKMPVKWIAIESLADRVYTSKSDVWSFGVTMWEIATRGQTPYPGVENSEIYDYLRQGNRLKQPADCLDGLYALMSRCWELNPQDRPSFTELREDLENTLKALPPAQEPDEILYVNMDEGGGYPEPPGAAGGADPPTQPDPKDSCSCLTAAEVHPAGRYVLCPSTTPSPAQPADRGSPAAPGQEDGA
Tyrosine-protein kinase BTK (Homo sapiens), sequence (Q06187 whole entry): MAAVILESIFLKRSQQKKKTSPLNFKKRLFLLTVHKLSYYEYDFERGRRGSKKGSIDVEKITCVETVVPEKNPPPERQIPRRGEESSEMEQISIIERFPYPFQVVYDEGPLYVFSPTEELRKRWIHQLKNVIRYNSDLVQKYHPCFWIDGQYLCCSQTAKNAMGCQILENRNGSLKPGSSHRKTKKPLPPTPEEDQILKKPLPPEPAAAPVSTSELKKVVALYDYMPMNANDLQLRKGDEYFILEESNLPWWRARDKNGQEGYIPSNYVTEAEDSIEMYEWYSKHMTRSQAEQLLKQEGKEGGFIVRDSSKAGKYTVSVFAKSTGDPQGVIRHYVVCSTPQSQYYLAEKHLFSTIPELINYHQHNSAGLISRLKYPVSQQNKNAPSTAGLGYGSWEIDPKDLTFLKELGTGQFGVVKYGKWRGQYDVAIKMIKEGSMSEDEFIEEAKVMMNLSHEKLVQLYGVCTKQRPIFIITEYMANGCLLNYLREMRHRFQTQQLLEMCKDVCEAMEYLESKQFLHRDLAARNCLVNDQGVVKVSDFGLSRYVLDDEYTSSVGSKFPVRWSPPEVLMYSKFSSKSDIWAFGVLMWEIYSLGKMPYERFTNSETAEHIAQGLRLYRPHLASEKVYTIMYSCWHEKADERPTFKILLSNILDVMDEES
Tyrosine-protein kinase CSK (Homo sapiens), sequence (P41240 2-450 limits assumed): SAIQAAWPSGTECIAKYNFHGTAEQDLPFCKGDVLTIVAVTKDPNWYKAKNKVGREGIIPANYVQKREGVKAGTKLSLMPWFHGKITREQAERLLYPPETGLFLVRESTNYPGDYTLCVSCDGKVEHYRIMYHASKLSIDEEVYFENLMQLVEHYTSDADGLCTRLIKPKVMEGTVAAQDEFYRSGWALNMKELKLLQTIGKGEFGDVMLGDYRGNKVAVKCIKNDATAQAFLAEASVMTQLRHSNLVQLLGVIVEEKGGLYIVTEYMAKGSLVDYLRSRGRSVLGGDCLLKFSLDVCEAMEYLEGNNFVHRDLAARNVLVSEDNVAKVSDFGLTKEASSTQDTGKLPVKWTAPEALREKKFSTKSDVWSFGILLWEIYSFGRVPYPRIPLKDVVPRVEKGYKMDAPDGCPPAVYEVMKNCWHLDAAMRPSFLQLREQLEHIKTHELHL
Epidermal growth factor receptor (Homo sapiens), P00533 [L861Q], sequence (P00533 whole entry L861Q): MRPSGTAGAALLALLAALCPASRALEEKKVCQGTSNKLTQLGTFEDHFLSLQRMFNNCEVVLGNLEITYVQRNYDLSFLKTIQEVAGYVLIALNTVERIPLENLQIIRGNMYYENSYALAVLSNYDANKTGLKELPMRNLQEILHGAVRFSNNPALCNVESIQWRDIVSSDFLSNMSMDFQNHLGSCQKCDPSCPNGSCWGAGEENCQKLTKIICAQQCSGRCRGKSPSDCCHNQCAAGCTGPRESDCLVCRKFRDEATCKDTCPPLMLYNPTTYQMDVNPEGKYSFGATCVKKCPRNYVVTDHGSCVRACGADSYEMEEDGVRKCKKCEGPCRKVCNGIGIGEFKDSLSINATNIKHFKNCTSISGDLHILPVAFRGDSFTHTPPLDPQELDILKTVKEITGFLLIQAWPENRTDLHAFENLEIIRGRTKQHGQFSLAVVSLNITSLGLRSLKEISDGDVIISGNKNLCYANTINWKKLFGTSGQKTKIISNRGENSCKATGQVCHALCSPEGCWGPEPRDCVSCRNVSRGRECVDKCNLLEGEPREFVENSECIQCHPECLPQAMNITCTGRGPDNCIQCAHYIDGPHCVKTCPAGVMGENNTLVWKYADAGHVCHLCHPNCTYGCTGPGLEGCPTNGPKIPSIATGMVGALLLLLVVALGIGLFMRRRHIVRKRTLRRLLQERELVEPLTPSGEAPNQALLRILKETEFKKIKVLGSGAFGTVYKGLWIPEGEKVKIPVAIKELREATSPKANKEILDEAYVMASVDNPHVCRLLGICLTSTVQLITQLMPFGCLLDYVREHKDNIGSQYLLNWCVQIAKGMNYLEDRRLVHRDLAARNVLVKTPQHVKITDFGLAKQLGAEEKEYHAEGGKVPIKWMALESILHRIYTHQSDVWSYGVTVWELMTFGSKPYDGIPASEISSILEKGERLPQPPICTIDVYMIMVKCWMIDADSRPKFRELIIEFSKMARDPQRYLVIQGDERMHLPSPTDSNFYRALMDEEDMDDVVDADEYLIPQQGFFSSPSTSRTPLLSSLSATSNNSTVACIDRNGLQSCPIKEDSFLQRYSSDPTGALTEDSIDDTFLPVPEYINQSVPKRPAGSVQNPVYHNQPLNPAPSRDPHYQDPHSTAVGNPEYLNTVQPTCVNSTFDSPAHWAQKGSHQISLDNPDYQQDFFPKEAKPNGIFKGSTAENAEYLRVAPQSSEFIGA
Protein-tyrosine kinase 6 (Homo sapiens), sequence (Q13882 whole entry, looked up): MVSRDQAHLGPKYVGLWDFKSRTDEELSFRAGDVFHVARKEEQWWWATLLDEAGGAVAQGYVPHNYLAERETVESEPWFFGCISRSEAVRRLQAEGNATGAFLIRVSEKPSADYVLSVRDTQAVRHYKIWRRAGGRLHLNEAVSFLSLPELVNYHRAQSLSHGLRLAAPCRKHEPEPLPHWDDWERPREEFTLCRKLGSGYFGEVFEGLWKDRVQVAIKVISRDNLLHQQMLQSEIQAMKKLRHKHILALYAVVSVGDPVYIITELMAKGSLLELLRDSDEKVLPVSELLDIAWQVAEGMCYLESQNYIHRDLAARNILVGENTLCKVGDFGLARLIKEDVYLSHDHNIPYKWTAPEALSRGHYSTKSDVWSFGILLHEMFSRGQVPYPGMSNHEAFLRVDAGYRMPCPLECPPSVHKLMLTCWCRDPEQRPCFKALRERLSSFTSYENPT

Row | Compound | inhibition [1] | inhibition [2] | inhibition [3] | inhibition [4] | inhibition [5] | inhibition [6] | inhibition [7] | inhibition [8] | inhibition [9] | inhibition [10] | inhibition [11] | inhibition [12] | inhibition [13] | inhibition [14] | inhibition [15] | inhibition [16] | inhibition [17] | inhibition [18] | inhibition [19] | inhibition [20]
1 | CCn1c(-c2nonc2N)nc2c(N3CCCC3)nccc21 | 4.04% | -1.15% | -2.43% | -2.04% | -1.4% | -1.28% | -2.02% | 0.03% | -1.53% | -7.4% | -3.39% | 0.93% | 1.39% | 9.47% | 13% | -0.34% | -1.9% | 0.82% | 2.63% | -1.01%
2 | Cc1nn(C)c2cc(N(C)c3ccnc(Nc4cccc(S(N)(=O)=O)c4)n3)ccc12 | -1.13% | 5.53% | 46.8% | 8.2% | 35.1% | 10.8% | 52% | -0.96% | 6.74% | 5.24% | 22.4% | -2.88% | – | 5.33% | 13.9% | 1.02% | 16% | 2.56% | 9.38% | 1.34%
3 | Cc1ccc(C(=O)NC2CCCCC2)cc1-c1ccc(C(=O)NCC2CC2)cc1 | 3.11% | 2.04% | 3.76% | 2.45% | 4.53% | 1.79% | 3.75% | 1.78% | 3.37% | 2.72% | 1.73% | 3.79% | 6.99% | 10.6% | 14.3% | 1.02% | 0.13% | 1.18% | 0.87% | 0.94%
4 | CS(=O)(=O)CCNCc1ccc(-c2ccc3ncnc(Nc4ccc(OCc5ccccc5)c(Cl)c4)c3c2)o1 | 1.26% | 0.85% | 7.53% | 0.69% | 4.31% | 0.7% | 14.7% | -0.28% | 0.13% | 0.67% | 5.6% | 3.48% | 9.08% | 82.5% | 85.6% | 61.7% | 93.6% | 52.9% | 87.6% | 2.68%
5 | O=C(Nc1n[nH]c2nc(-c3ccco3)c(Br)cc12)C1CC1 | -1.16% | 3.07% | 20.5% | 7.33% | 4.58% | 6.01% | 3.67% | -0.13% | 4.11% | 6.94% | 4.14% | 0.37% | 2.85% | 2.5% | 5.12% | 3.62% | 0.54% | 0.96% | 1.89% | 1.4%
6 | NC(=O)c1ccc(-c2nc(-c3ccccn3)c(-c3ccc4c(c3)OCO4)[nH]2)cc1 | -1.2% | 1.51% | 3.67% | 6% | 2.22% | 1.72% | 1.4% | -0.29% | 0.83% | 5.75% | 6.81% | 2.6% | 4.42% | 2.11% | 4.7% | 4.74% | 3.79% | 2.1% | 2.01% | -0.51%
7 | CC(C)=Cc1cccc2c1/C(=N/Nc1ccc(S(N)(=O)=O)cc1)C(=O)N2 | 5.18% | 3.01% | 31.1% | -0.19% | 6.64% | 1.35% | -1.64% | 1.86% | 3.95% | 0.6% | 1.41% | 0.85% | 7.39% | 2.03% | 5.14% | 1.48% | 9.14% | 1.19% | 3.55% | 1.38%
8 | COc1ccc(-c2nn3ncccc3c2-c2ccnc(Nc3ccc(Cl)c(C(F)(F)F)c3)n2)cc1 | -2.97% | 1.79% | 2.85% | 2.75% | 2.33% | 3.82% | 4.81% | 0.66% | 0.36% | -0.37% | 5.3% | 0.69% | 3.24% | 0.68% | 3.67% | 1.63% | 14.3% | 2% | 5.96% | 0.44%
9 | NS(=O)(=O)c1cccc(-c2ccc3c(NC(=O)C4CC4)n[nH]c3c2)c1 | 2.37% | -0.75% | 0.74% | -2.14% | 0.66% | -2.66% | 0.49% | -0.13% | -1.52% | -7.29% | -3.46% | -0.11% | -9.65% | 0.04% | 0.71% | -0.88% | -2.32% | 1.67% | -0.49% | -1.44%
10 | COc1cc2ncn(-c3cc(OCc4ccccc4C(F)(F)F)c(C(N)=O)s3)c2cc1OC | -1.95% | 1.67% | 17.8% | 4.67% | 8.1% | 3.25% | 5.16% | -3.7% | -1.82% | 3.11% | 9.28% | 7.36% | 7.43% | – | 3.5% | 2.54% | 13.5% | 3.75% | 4.35% | 2%
11 | CCn1c(-c2nonc2N)nc2cncc(C(=O)N3CCNCC3)c21 | -9.66% | 2.72% | 4.31% | 6.75% | 8.89% | 4.01% | 5.31% | -1.34% | 1.16% | 4.39% | 4.45% | 1.63% | 1.68% | 1.08% | 2.62% | 3.95% | 3.98% | 3.22% | 5.49% | 2.68%
12 | O=C1NC(=O)C(c2cccc(Cl)c2)=C1Nc1ccc(O)c(Cl)c1 | -0.83% | 0.13% | 5.96% | 4.05% | 1.46% | -2.09% | -2.04% | -0.33% | 1.57% | 0.82% | -5.59% | -1.25% | -1.13% | -0.21% | 1.12% | -2.01% | -0.47% | -0.43% | -0.33% | -0.72%
13 | Cc1nnc(-c2ccc(C)c(-c3ccc(C(=O)Nc4cccc(C#N)c4)cc3)c2)o1 | – | 2.41% | 3.76% | 4.54% | 2.78% | 2.27% | 2.95% | -0.22% | 1.88% | 0.99% | 6.38% | 1.45% | 1.83% | 6.74% | 8.18% | 0.95% | 3.01% | 1.88% | 2.37% | 1.41%
